# Active and inactive are the calls of the source. Cut-off read from the data, not from the text of the source, unless noted: active = inhibition above about 80%; inactive = the rest.
# What was measured:
# [1] = galactose survival enhancers in mitochondrial complex I cybrids – cell-based, galactose medium, ATP luminescence, primary screen (AID 1645843;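 active = z-score of at least 1.8 in each of two replicates, scored against plate mean and spread of sample wells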;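 note: positive z means more ATP and so rescue of galactose-driven cybrid death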); settings: complex I mutant cybrid cells, 72 h, stronger effect = higher value
# [2] = growth inhibition, single agent or in combination, cell-based, chromothripsis tumors, cisplatin or BGB combos (AID 1671449); settings: LFS_MB_P medulloblastoma cells;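 note: cells exposed for 96 hours; 0% = vehicle DMSO and 100% = killing by high DMSO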
# [3] = growth inhibition, single agent and combos, cell-based, chromothripsis tumors, cisplatin or BGB combos (AID 1671450); settings: HDN33 neuroblastoma cells, stronger effect = higher value;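 note: cells exposed to compound for four days; 0% = vehicle DMSO and 100% = cell killing by high DMSO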
# [4] = growth inhibition, single agents and combos, ICB984, cell-based, cisplatin or BGB combos, synergistic combos for chromothripsis tumors (AID 1671451; call rule not given here;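 note: cells exposed for 96 hours before readout; 0% = vehicle DMSO and 100% = killing by high DMSO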); settings: ICB984 medulloblastoma cells, drug combinations, stronger effect = higher value
# [5] = growth inhibition, single agents and combos, LFS_MB_1R, cell-based, cisplatin or BGB combos, synergistic combos for chromothripsis tumors (AID 1671452); settings: LFS_MB_1R medulloblastoma cells, stronger effect = higher value;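 note: cells exposed for 96 hours before readout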
# [6] = growth inhibition, single agents and combos, HTB85, cell-based, BGB or cisplatin IC20 combos, synergistic combos for chromothripsis tumors (AID 1671453); settings: HTB85 osteosarcoma cells, drug combinations, stronger effect = higher value;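 note: cells exposed for 96 hours before readout; 0% = vehicle DMSO and 100% = high DMSO killing control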
# [7] = growth inhibition, single agents and combos, CRL2098, cell-based, BGB or cisplatin IC20 combos, synergistic combos for chromothripsis tumors (AID 1671454); settings: CRL2098 osteosarcoma cells, drug combinations, stronger effect = higher value;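 note: cells exposed for 96 h before readout; 0% = vehicle DMSO and 100% = killing by high DMSO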
# [8] = growth inhibition, single agents and combos, HD-MB03, cell-based, BGB or cisplatin IC20 combos, synergistic combos for chromothripsis tumors (AID 1671455; in the data active = inhibition above about 83%;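 note: 0% = vehicle DMSO and 100% = high DMSO as cytotoxic control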); settings: HD-MB03 medulloblastoma cells, stronger effect = higher value
# [9] = growth inhibition, single agents and combos, UWB1.289, cell-based, BGB or cisplatin combos, synergistic combos for chromothripsis tumors (AID 1671456); settings: UWB1.289 ovarian carcinoma cells, stronger effect = higher value;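 note: cells exposed to compound for four days; 0% = vehicle DMSO and 100% = killing by high DMSO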
# [10] = growth inhibition, single agents and combos, LFS_MB_2R, cell-based, cisplatin combos, synergistic combos for chromothripsis tumors (AID 1671457); settings: LFS_MB_2R medulloblastoma cells, stronger effect = higher value;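 note: cells exposed to compound for four days before readout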
# [11] = growth inhibition, MDA-MB-436, cell-based, BGB or cisplatin combos, synergistic combos for chromothripsis tumors (AID 1671458; call rule not given here;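 note: cells exposed for 96 hours; 0% = vehicle DMSO and 100% = killing by high DMSO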); settings: MDA-MB-436 breast carcinoma growth inhibition, drug combinations, stronger effect = higher value
# [12] = UWB1.289_BRCA1 ovarian cancer growth, cell-based, BGB or cisplatin combinations (AID 1671459); settings: UWB1.289 BRCA1 ovarian carcinoma, drug combinations, stronger effect = higher value
# [13] = drug combination toxicity in non-malignant astrocytes – cell-based, BGB or cisplatin IC20 combos, cytotoxicity control for chromothriptic childhood tumor combination screen (AID 1671460); settings: Human astrocytes, viability inhibition, drug combinations, at 0.5 µM, stronger effect = higher value;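 note: cells exposed to compounds for 96 hours before viability readout; 0% = vehicle and 100% = killing control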
# [14] = BT084 cell growth, single and combined drugs, ICGC_MB145, cisplatin and BGB IC40 combos (AID 1671461); settings: BT084 medulloblastoma cells, drug combinations, stronger effect = higher value;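 note: cells exposed to drugs for 96 hours; 0% = vehicle DMSO and 100% = high DMSO full killing control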
# [15] = RCMB18 cell growth, single agent and combined, cisplatin and BGB IC40 combos (AID 1671462); settings: RCMB18 medulloblastoma cells, stronger effect = higher value;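 note: cells exposed to compound for four days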
# [16] = CRL1545 cell growth, single agent and combined, cisplatin and BGB IC20 combos (AID 1671464); settings: CRL1545 osteosarcoma cells, stronger effect = higher value;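 note: cells exposed to compound for 96 hours before readout; 0% = vehicle DMSO and 100% = high DMSO killing control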
# [17] = measured here: combination with BGB IC40, at 0.05 µM
# [18] = measured here: with BGB IC20 combination, at 0.5 µM
# [19] = measured here: with cisplatin IC20 combination, at 0.5 µM
# [20] = measured here: combination with cisplatin, at 0.5 µM
# [21] = measured here: combination with cisplatin, at 5 µM
structure (smiles),measurement,setting,value
CCCC(NC(=O)c1cc(C)oc1C)c1ccccc1 (centres undefined),z-score,[1],-0.63 (inactive)
C[C@H](NC(=O)c1ccccc1N=Cc1c(O)ccc2ccccc12)c1ccccc1,inhibition,"[2]; at 0.5 µM, stronger effect = higher value",-32.5% (inactive)
same,inhibition,"[2]; measured here: combination with BGB IC20, at 0.005 µM",-24.4%
same,inhibition,"[2]; measured here: combination with BGB IC40, at 0.005 µM",-29.4%
same,inhibition,[2]; [17],-11%
same,inhibition,"[2]; measured here: combination with cisplatin, at 0.5 µM, stronger effect = higher value",-57.7%
same,inhibition,"[2]; measured here: combination with cisplatin, at 5 µM, stronger effect = higher value",-10%
same,inhibition,"[3]; BGB combo, at 5 µM",-7.69%
same,inhibition,[3]; at 0.5 µM,1.7% (inactive)
same,inhibition,"[3]; cisplatin combo, at 5 µM",-4.45%
same,inhibition,[3]; [18],-2.8%
same,inhibition,[3]; [19],-1.48%
same,inhibition,"[3]; single agent, at 5 µM",7.54%
same,inhibition,"[4]; BGB IC20 combo, at 0.005 µM",1.67%
same,inhibition,"[4]; BGB IC40 combo, at 0.005 µM",-1.06%
same,inhibition,"[4]; BGB IC40 combo, at 0.05 µM",7.65%
same,inhibition,[4]; at 0.5 µM,-7.38% (inactive)
same,inhibition,"[4]; cisplatin combo, at 0.05 µM",3.01%
same,inhibition,"[4]; cisplatin combo, at 0.5 µM",-7.71%
same,inhibition,"[4]; cisplatin combo, at 5 µM",-12.4%
same,inhibition,"[4]; measured here: 5 uM single agent, at 5 µM",5.4%
same,inhibition,[5]; at 0.5 µM,-6.38% (inactive)
same,inhibition,[5]; [17],-9.7%
same,inhibition,[5]; [20],-2.62%
same,inhibition,[5]; [21],12.2%
same,inhibition,[6]; at 0.5 µM,1.08% (inactive)
same,inhibition,"[6]; measured here: with BGB IC20, at 0.5 µM",5.46%
same,inhibition,"[6]; measured here: with BGB IC20, at 5 µM",7.19%
same,inhibition,"[6]; measured here: with cisplatin IC20, at 0.5 µM",-9.86%
same,inhibition,"[6]; measured here: with cisplatin IC20, at 5 µM",-2.37%
same,inhibition,"[6]; single agent, at 5 µM",12.6%
same,inhibition,[7]; at 0.5 µM,5.5% (inactive)
same,inhibition,"[7]; measured here: combination with BGB at IC20, at 0.5 µM",-35.4%
same,inhibition,"[7]; measured here: combination with cisplatin at IC20, at 0.5 µM",58.3%
same,inhibition,[8]; at 0.5 µM,6.83% (inactive)
same,inhibition,"[8]; measured here: combo with BGB at IC20, at 0.5 µM",11.2%
same,inhibition,"[8]; measured here: combo with cisplatin at IC20, at 0.5 µM",5.12%
same,inhibition,[9]; at 0.5 µM,17.4% (inactive)
same,inhibition,"[9]; measured here: inhibition with BGB combination, at 0.05 µM",3.84%
same,inhibition,"[9]; measured here: inhibition with cisplatin combination, at 0.05 µM",5.13%
same,inhibition,[10]; at 0.5 µM,-0.99% (inactive)
same,inhibition,[10]; [20],5.16%
same,inhibition,[10]; [21],4.48%
same,inhibition,[11]; at 0.5 µM,-1.91% (inactive)
same,inhibition,"[11]; measured here: BGB combination, at 0.5 µM",-7.38%
same,inhibition,"[11]; measured here: BGB combination, at 5 µM",-1.84%
same,inhibition,"[11]; measured here: cisplatin combination, at 0.5 µM",-10.5%
same,inhibition,"[11]; measured here: cisplatin combination, at 5 µM",-4.49%
same,inhibition,"[12]; BGB combination, concentration series, at 5 µM",-2.68%
same,inhibition,[12]; at 0.5 µM,1.55% (inactive)
same,inhibition,"[12]; cisplatin combination, concentration series, at 5 µM",4.86%
same,inhibition,[13],3.33% (inactive)
same,inhibition,[13]; measured here: combo with BGB IC20,4.85%
same,inhibition,[13]; measured here: combo with cisplatin IC20,-2.44%
same,inhibition,[14]; at 0.5 µM,-3.76% (inactive)
same,inhibition,"[14]; cisplatin combination, at 0.5 µM",0.659%
same,inhibition,"[14]; cisplatin combination, at 5 µM",-186%
same,inhibition,"[14]; measured here: BGB IC40 combination 0.05 uM, at 0.05 µM",5.69%
same,inhibition,"[14]; single agent, at 5 µM",-0.461%
same,inhibition,[15]; at 0.5 µM,-3.35% (inactive)
same,inhibition,"[15]; cisplatin combo, at 5 µM",-10.8%
same,inhibition,"[15]; measured here: BGB IC40 combination, at 0.05 µM",-9.58%
same,inhibition,[15]; [20],-13.6%
same,inhibition,"[15]; single agent, at 5 µM",3.49%
same,inhibition,[16]; at 0.5 µM,-10.6% (inactive)
same,inhibition,[16]; [18],-16.9%
same,inhibition,[16]; [19],-9.19%
same,inhibition,"[16]; single agent, at 0.05 µM",-20.9%
same,inhibition,"[16]; single agent, at 5 µM",-71%

# — PubChem BioAssay
